Screen size: about 330,000 compounds; about 230 (0.07%) were called active.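 How the source made its calls: active means more than half of a compound's replicate wells show inhibition beyond 50%, single wells judged on their own value; inconclusive means some, but no more than half, of replicates pass 50% inhibition; inactive means no replicate passes 50% inhibition.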 Only a selection was taken, and actives are over-represented in it overall.
Target: Lysine-specific demethylase 4C (Homo sapiens) (UniProt Q9H3R0)
Sequence (Q9H3R0 1-420 limits assumed): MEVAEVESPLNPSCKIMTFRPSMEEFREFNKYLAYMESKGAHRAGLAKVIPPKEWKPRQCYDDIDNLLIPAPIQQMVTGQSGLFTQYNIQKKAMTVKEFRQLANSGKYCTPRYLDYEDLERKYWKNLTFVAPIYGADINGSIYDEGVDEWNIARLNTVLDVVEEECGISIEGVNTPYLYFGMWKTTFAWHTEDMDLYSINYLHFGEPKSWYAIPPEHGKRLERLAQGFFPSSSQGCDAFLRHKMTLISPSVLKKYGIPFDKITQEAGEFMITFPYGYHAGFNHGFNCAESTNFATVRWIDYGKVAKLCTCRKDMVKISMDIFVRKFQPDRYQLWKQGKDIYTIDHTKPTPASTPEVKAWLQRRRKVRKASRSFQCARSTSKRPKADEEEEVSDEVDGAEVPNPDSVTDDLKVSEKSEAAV
Test: inhibitors of GASC-1 histone demethylase, primary screen, biochemical, fluorescence, DELFIA europium (AID 2099);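 further: signal counts dimethyl H3K9 product captured on neutravidin plate; 0% = median of DMSO wells and 100% = 0.3 times that DMSO median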
Conditions: GST-JMJD2C(1-420) H3K9me3 demethylation, at 2.35 µM, hits give high values

SMILES | inhibition
Cc1ccc2c(c1)=C/C(=C\c1c(O)[nH]c(=O)[nH]c1=O)C(=O)N=2 | 68.2% (active)
O=c1[nH]c(O)c(C=Nc2cc(F)cc(F)c2)c(=O)[nH]1 | 8.75% (inactive)
COc1ccc(CN2CCN(c3ccccc3F)CC2)c(OC)c1 | 2.07% (inactive)
O=C1N=c2ccccc2=C/C1=C\c1c(O)[nH]c(=S)[nH]c1=O | 0.999% (inactive)
NCC(O)c1ccc(O)cc1 (stereo not given) | 4.95% (inactive)

Reference: PubChem BioAssay AID2099 (Broad Institute, 2009)
